# Results reported in PubChem BioAssay AID504329 (Southern Research Specialized Biocontainment Screening …, 2011).
# Out of some 340,000 compounds screened, about 1,000 (0.29%) were called active. No stated cut-off is given here; in the data, inconclusive means inhibition above about 27% without an active follow-up result; inactive means below that. Only a sample is shown. Results with a measured potency or affinity are listed apart.
# Test: H1N1 influenza NS1A inhibitors, functional cell based assay (AID 504329)
# Settings: percent inhibition, at 12.5 µM, active compounds read high
row,SMILES,inhibition
1,Cc1ccc(S(=O)(=O)CCC(=O)OC2CC(C)OC2=O)cc1 (centres undefined),-7.36% (inactive)
2,C=CCOc1ccc(Br)cc1/C=C1\NC(=S)N(C(C)=O)C1=O,5.35% (inactive)
3,O=C(O)CP(=O)(c1ccccc1)c1ccccc1,-20.8% (inactive)
4,O=C(NC1CC1)C1CSC(c2cccnc2)=N1 (centres undefined),-5.68% (inactive)
5,COC(=O)CNC(=O)CNC(=O)c1nn(-c2ccc(OC)c(Cl)c2)c(=O)c2ccccc12,-9.13% (inactive)
6,Cc1ccc(S(=O)(=O)c2nc(NCCN(C)C)sc2Cl)cc1,3.06% (inactive)
7,CCOC(=O)C1=C(C(=O)OCC)N(Cc2ccccc2)CCC1=O,-3.47% (inactive)
8,Cc1ccc(/C=N/NC(=O)C(C)NC(=O)c2ccccc2)cc1 (centres undefined),-0.33% (inactive)
9,CCC(C)NC(=O)CSc1nc2ccccc2c(=O)n1-c1c(C)n(C)n(-c2ccccc2)c1=O (centres undefined),-0.57% (inactive)
10,Fc1ccccc1CSc1nnc(-c2cnccn2)n1Cc1ccco1,-1.61% (inactive)
11,O=C(NCCc1ccccc1)c1cc(-c2ccccc2)c(N2CCOCC2)s1,1.49% (inactive)
12,CCCNC(=O)c1cc(-c2ccccc2)c(N2CCCCC2)s1,-16.7% (inactive)
13,CC(=O)n1cc(/C=N/NC(N)=S)c2ccccc21,-5.48% (inactive)
14,NC(=S)N/N=C/c1c(O)ccc2ccccc12,-3.38% (inactive)
15,NC(=S)N/N=C\c1c2ccccc2cc2ccccc12,8.41% (inactive)
16,CNc1cccnc1C=NNC(N)=S,17.7% (inactive)
17,Cn1cc(/C=N/NC(N)=S)c2ccccc21,-12.5% (inactive)
18,Cc1[nH]c2ccccc2c1/C=N/NC(N)=S,5.2% (inactive)
19,O=C(Nc1ccccc1)c1ccc(S(=O)(=O)NCc2cccnc2)cc1,10.4% (inactive)
20,CCn1c(SCC(=O)Nc2nc(-c3ccccc3)cs2)nc2c1c(=O)n(C)c(=O)n2C,4.76% (inactive)
21,Cc1ccccc1-c1n[nH]c(=S)n1/N=C/C=C/c1ccco1,-17.6% (inactive)
22,CNC(=O)Cn1nc(-c2ccc(C)c(S(=O)(=O)N(C)C)c2)c2ccccc2c1=O,-13.6% (inactive)
23,O=C1C(Nc2ccccc2)=C(N2CCCCC2)C(=O)c2ccccc21,15.3% (inactive)
24,COc1ccccc1NC1=C(N2CCCCC2)C(=O)c2ccccc2C1=O,-0.23% (inactive)

row,SMILES,inhibition
1,CC(=O)N(C)C1=C(N2CCOCC2)C(=O)c2ccccc2C1=O,1.43% (inactive)
2,CC(=O)N(C1=C(N2CCOCC2)C(=O)c2ccccc2C1=O)c1ccc(C(=O)O)cc1,0.48% (inactive)
3,O=C(Nc1ccc(OC(F)F)cc1)c1cc(S(=O)(=O)N2CCOCC2)ccc1F,-7.89% (inactive)
4,COCc1c(C(=O)OCC(=O)N(C)C2CCS(=O)(=O)C2)oc2ccccc12 (centres undefined),-9.04% (inactive)
5,Cc1ccccc1NC(NC(=O)c1cccnc1)C(Cl)(Cl)Cl (centres undefined),-5.69% (inactive)
6,Cc1ccc(S(=O)(=O)Nc2ccc(N=Nc3ccc(O)cc3)cc2)cc1,4.71% (inactive)
7,Cc1ccc(S(=O)(=O)/N=C2\C=C(NS(=O)(=O)c3ccccc3)C(=O)c3ccccc32)cc1,8.43% (inactive)
8,COCCC(=O)N1CCC(Oc2ccc(C(=O)NC3CCOC(C)(C)C3)cc2)CC1 (centres undefined),5.89% (inactive)
9,O=C1C(=O)c2ccc(-c3ccccc3)cc2-c2ccccc21,-3.6% (inactive)
10,O=C1C(=O)c2ccccc2-c2ccccc21,5.48% (inactive)
11,CC1CCN(CCCNC(=O)c2cc3c(s2)-c2ccccc2OC3)CC1,-6.94% (inactive)
12,Cc1c(Cl)cccc1NC(=O)CC1Oc2ccccc2NC1=O (centres undefined),-22.6% (inactive)
13,Fc1ccc(/C=N/NC(=S)Nc2cccnc2)cc1,-6.6% (inactive)
14,Fc1ccc(/C=N/NC(=S)Nc2cccnc2)cc1F,5.25% (inactive)
15,COc1cc(/C=N/NC(=S)Nc2cccnc2)cc(OC)c1OC,-1.86% (inactive)
16,Fc1cccc(F)c1/C=N/NC(=S)Nc1cccnc1,4.25% (inactive)
17,COc1cccc(/C=N/NC(=S)Nc2cccc(S(=O)(=O)N(C)C)c2)c1,-0.6% (inactive)
18,Oc1ccc(/C=N/NC(=S)Nc2cccnc2)cc1O,-4.43% (inactive)
19,CN(C)S(=O)(=O)c1cccc(NC(=S)N/N=C/c2cc(Br)ccc2O)c1,-4.31% (inactive)
20,S=C(N/N=C/c1ccc2ncccc2c1)Nc1cccnc1,-1.92% (inactive)
21,O=S(=O)(c1ccccc1)N1CCN(C2CCCCCCC2)CC1,-3.77% (inactive)
22,CCCn1c(=O)c(C(=O)NCc2ccc3c(c2)OCO3)c(O)c2ccccc21,-2.14% (inactive)
23,COc1ccc2oc(C(=O)OCC(=O)N3CC(C)CC(C)C3)c(C)c2c1 (centres undefined),-0.35% (inactive)
24,CSCCC(NC(=O)c1ccccc1)C(=O)NC1CCCC1 (centres undefined),1.8% (inactive)

row,SMILES,inhibition
1,COC(=O)c1ccc2c(c1)C(=O)/C(=C/c1ccc(C)cc1)O2,0.65% (inactive)
2,CC1(C)Cc2c(cnn2-c2ccccc2)C(NC(=O)CCCn2cncn2)C1 (centres undefined),4.41% (inactive)
3,Cc1ccccc1CN1CCC(n2nccc2NC(=O)CCCc2ccccc2)CC1,-1.87% (inactive)
4,O=C(NCc1cnn(-c2ccccc2)c1)C1CCC(=O)N(C2CC2)C1 (centres undefined),-1.14% (inactive)
5,CC(C)C(NC(=O)C(NC(=O)C1OC2OC(C)(C)OC2C2OC(C)(C)OC12)C(C)C)C(=O)O (centres undefined),4.15% (inactive)
6,COc1ccccc1/C=N/NC(=S)Nc1cccnc1,2.47% (inactive)
7,COc1cccc(/C=N/NC(=S)Nc2cccnc2)c1,8.47% (inactive)
8,Fc1c(F)c(F)c(/C=N/NC(=S)Nc2cccnc2)c(F)c1F,4.9% (inactive)
9,Oc1ccc(/C=N/NC(=S)Nc2cccnc2)cc1,-2.94% (inactive)
10,COC(=O)c1cc(OC)c(OC)cc1NC(=O)C(C)Sc1ccc(C)cc1 (centres undefined),-9.85% (inactive)
11,CC1(C)C2CC=C(CN3CCC(O)CC3)C1C2 (centres undefined),4.73% (inactive)
12,O=C(Nc1ccc(Cl)cc1)Nc1ccccn1,-13.9% (inactive)
13,COc1ccc(CNC(=O)Cn2nc(C(F)(F)F)c(Br)c2C)cc1,-1.07% (inactive)
14,Nc1ccc(NC(=S)Nc2ccccc2)cc1,8.73% (inactive)
15,CC(C)(C)c1ccc(C(=O)NCCCNC(=O)c2ccccn2)cc1,0.93% (inactive)
16,C/C(=N\NC(=O)c1ccc(Cl)cc1)c1ccccn1,-5.53% (inactive)
17,O=C(NCCNC(=O)c1ccccn1)c1ccc(F)cc1,4.55% (inactive)
18,CCOc1ccc(OCc2ccc(C(=O)N/N=C(\C)c3ccccn3)cc2)cc1,-8.32% (inactive)
19,CSc1ccc(CN(C)C(=O)c2cc(Cl)c3c(c2)OCCO3)cc1,0.05% (inactive)
20,Cc1ccc(C)c(S(=O)(=O)N2CCN(C(=O)CCNS(=O)(=O)c3ccc(C)c(C)c3)CC2)c1,5.37% (inactive)
21,Cc1ccc2nc(-c3cccc(S(=O)(=O)N4CCCC4)c3)cn2c1,-1.58% (inactive)
22,COc1ccc(C(=O)NCCc2c[nH]c3ccccc23)cc1S(=O)(=O)N1CCCCC1C (centres undefined),-1.05% (inactive)
23,Cc1c(-c2ccccc2)nc2ccccc2c1C(=O)Nc1ccncc1,-4.14% (inactive)
24,CC(C)=CCC[C@](C)(O[C@@H]1O[C@H](CO[C@@H]2OC[C@H](O[C@@H]3OC[C@@H](O)[C@H](O)[C@H]3O)[C@H](O)[C@H]2O)[C@@H](O)[C@H](O)[C@H]1O)C1CC[C@]2(C)C1[C@H](O)CC1[C@@]3(C)CC[C@H](O)C(C)(C)C3[C@@H](O)C[C@]12C (some centres undefined),-10.2% (inactive)

row,SMILES,inhibition
1,CC(=O)N1CCN(c2ccc(NCc3ccc(-c4cccc(Cl)c4)o3)cc2)CC1,23.9% (inactive)
2,CC(=O)N1CCN(c2ccc(NCc3ccc(Br)o3)cc2)CC1,6.1% (inactive)
3,C=CCn1c(CC(=O)Nc2ccc(C)cc2C)nnc1SCC(=O)N1CCOCC1,-7.34% (inactive)
4,C/C(=C\c1ccccc1)CN1CCN(c2cccc(Cl)c2)CC1,-1.4% (inactive)
5,Cc1ncc(N=Nc2ccc(F)cc2)c(-c2ccc(Cl)cc2)n1,10.6% (inactive)
6,COc1ccc(N=Nc2nc(-c3ccccc3)c(-c3ccccc3)[nH]2)cc1,13.8% (inactive)
7,COc1ccc(-c2nc(C)ncc2N=Nc2ccccc2)cc1,24.1% (inactive)
8,Cc1ncc(N=Nc2ccccc2)c(-c2ccccc2)n1,23.1% (inactive)
9,CSC1=N/C(=C/c2ccc(-n3cncn3)cc2)C(=O)N1,18.2% (inactive)
10,CC(=NNC(=S)N1CCN(c2ccccn2)CC1)c1ccccn1,15.8% (inactive)
11,CC(=NNC(=S)N1CCCCCC1)c1cccc2cccnc12,25.3% (inactive)
12,CSC(=S)N/N=C(\C)c1ccccc1,-5.26% (inactive)
13,S=C(Nc1ccc2nc(-c3ccccn3)c(-c3ccccn3)nc2c1)N1CCCCC1,-3.09% (inactive)
14,CSC(=S)N/N=C(\C)c1ccc(Br)cc1,-6.45% (inactive)
15,CC(=NNC(=S)N1CC2CCC(CC2)C1)c1cccc(C)n1,23.1% (inactive)
16,C/C(=N/O)c1ccccn1,1.41% (inactive)
17,Cc1cccc(C(=S)N2CCOCC2)n1,-4.89% (inactive)
18,O=C(CN1C(=O)c2ccc([N+](=O)[O-])cc2C1=O)Nc1ccccc1N1CCCC1,-7.2% (inactive)
19,Cc1ccsc1/C=N/Nc1nc(=O)[nH]nc1C,12% (inactive)
20,O=[N+]([O-])c1cc([N+](=O)[O-])c(Oc2ccc(Br)cc2Br)cc1NN1CCCCC1,-0.23% (inactive)
21,NCCCC[C@H](N)c1nnc([C@H](CCC(=O)O)NC(=O)C2CCNCC2)o1,11.3% (inactive)
22,C[C@H]1CN([C@@H](C)CO)C(=O)c2cccc(NC(=O)c3ccncc3)c2O[C@H]1CN(C)C(=O)Nc1ccccc1,-10.3% (inactive)
